12-hLO inh – inhibitors of human 12-lipoxygenase (ALOX12); P18054; purified 12-hLO, xylenol orange hydroperoxide absorbance; Potency, µM (series often up to 57.1 µM), usual class: inhibitors; actives 0.12% (n = 150,000); AID 1452; further: nearly all actives have a fitted effect of over 55% in size
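Hydroperoxide formation by human 12-lipoxygenase from 40 uM arachidonic acid was followed colorimetrically via ferric-xylenol orange complex, using the 573/405 nm absorbance ratio. Enzyme concentration was 150 nM, with 30 min reaction at room temperature.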
HTT cytoprotect – Huntington cell model cytoprotection by ATP luminescence; PC12 HTT-Q103 induced, cytoprotection, ATP luminescence, 40 h; Potency, µM (series often up to 56.4 µM), usual class: activators; actives 0.14% (n = 230,000); further: nearly all actives have a fitted effect of over 45% in size
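Readout: ATPlite luminescence (ATP level). Model: stable PC12, inducible Htt exon1 Q103-GFP. Inducer: tebufenozide, 100 nM final. Compounds: dose series. No G418 in medium.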
NPSR antag – neuropeptide S receptor (human) antagonism, cAMP; Q6W5P4; CHO-NPSR cells, cAMP TR-FRET, antagonist mode; Potency, µM (doses to about 38.3 µM), hits mostly inhibitors; actives 1% (n = 220,000); further: nearly all actives have a fitted effect of over 50% in size
Target sequence (Q6W5P4 whole entry, looked up): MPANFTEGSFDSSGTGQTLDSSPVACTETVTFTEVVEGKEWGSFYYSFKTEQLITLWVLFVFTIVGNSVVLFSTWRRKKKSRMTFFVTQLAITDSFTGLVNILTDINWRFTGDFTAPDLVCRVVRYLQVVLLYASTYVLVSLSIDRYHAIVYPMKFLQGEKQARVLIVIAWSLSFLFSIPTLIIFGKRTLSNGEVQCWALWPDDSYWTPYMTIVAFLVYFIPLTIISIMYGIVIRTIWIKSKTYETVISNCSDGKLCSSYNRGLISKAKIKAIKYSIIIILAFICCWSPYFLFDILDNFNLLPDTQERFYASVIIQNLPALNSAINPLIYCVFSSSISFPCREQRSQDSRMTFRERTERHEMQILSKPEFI
IMPase cell inh – cell-permeable inhibitors of inositol monophosphatase (IMPase); P97697; CHO-M1 cells, IP1 accumulation, HTRF TR-FRET ratio; inhibition (IP1 accumulation), % at 46.1 µM; 120,000 tested, under 10 active; AID 901; active means well fitted curve in the direction sought with a large enough effect in the signal ratio, not every such curve was filed as active; inconclusive means small, poorly fitted or top-dose-only effect, or a change in a side signal; inactive means no such curve, though single readings can be large or run the other way; the % refers to the signal ratio;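 further: cells stimulated with carbachol in lithium chloride buffer; higher means more IMPase inhibition seen as more IP1 and lower FRET ratio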
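In this qHTS, compounds (final up to 46 uM) act on CHO-M1 cells that are then activated through the M1 receptor with carbachol, in pH 7.4 buffer containing 50 mM LiCl, for 30 min. IP1 accumulation is quantified by the IP-One immunoassay.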
PNC inhibitor – inhibitors of perinucleolar compartment assembly; actives 3.1% (n = 140,000); activity change (PNC), negative = inhibition, % at 10 µM; PC3M PTB-GFP, PNC prevalence imaging, 16 h; active compounds read low;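 active means readout at or below -70, meaning at least 70% loss of cells showing the perinucleolar compartment, a nuclear body marking cancer cells; inconclusive means readout between -30 and a set limit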
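Read-out is percentage of cells bearing a perinucleolar compartment, from automated 20x imaging of fixed, Hoechst-stained PC3M PTB-GFP cells. Cells were seeded 4 h, then exposed 16 h to compound (23 nl of library stock) in duplicate plates.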
HttQ103 aggreg – inhibitors of mutant huntingtin aggregate formation in PC12 cells; PC12 HttQ103-GFP aggregates, Acumen cytometry, 40 h; Potency, µM (titrated, usually from 46.1 µM), hits mostly inhibitors; actives 1.1% (n = 220,000); further: nearly all actives have a fitted effect of over 60% in size
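Steps: seed 1500 PC12 HTTQ103-GFP cells/well; add tebufenozide, 100 nM final; add compound titration; add ATPLite reagent; quantify GFP aggregates by laser scanning cytometry.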
Numbers stand for hits; - = inactive; ? = inconclusive; . = not tested or not shown; [ ] = dose if it differs, or a comment. Sampled rows, rich in hits. Any-hit rate of the full collection: about 3.3%. Unless noted, the call rests on the fitted dose curve; in most records, active means well fitted curve in the direction sought with a large enough effect; inconclusive means small, poorly fitted or top-dose-only effect, or another doubt; inactive means no such curve, though single readings can be large; an effect the other way counts as inactive or inconclusive.

SMILES	12-hLO inh	HTT cytoprotect	NPSR antag	IMPase cell inh	PNC inhibitor	HttQ103 aggreg
O=c1[nH]cnc2nn(-c3ccccc3)nc12	-	-	-	-	-	-
O=C(Nc1ccccc1N1CCCCC1)c1ccc(-c2ccc(Cl)cc2)o1	-	.	-	.	-82	-
CCN(CC)S(=O)(=O)c1cc(NC(=O)CSc2nnc(-c3cccs3)o2)ccc1C	-	-[1.9 µM]	-	-	-	-
O=C1NC2(CCCCC2)NN1c1ccccc1	4µM	-	-	-	-	-
CC(NC(=O)OC(C)(C)C)C(=O)Oc1cc2oc(=O)cc(-c3ccccc3)c2cc1Cl (stereo not drawn)	-	-[10 µM]	-	-	-	6.31µM
CCN(CC)C(=O)c1sc(NC(=O)Cc2cccs2)c(C#N)c1C	-	-[10 µM]	-	-	-	-
CCOC(=O)CSc1nc2c(c(=O)[nH]c(=O)n2C)n1CCCc1ccccc1	-	-[0.074 µM]	-	-	-108	-
COc1cc(C(=O)Oc2ccccc2/C=N/NC(=O)c2ccc(C)c(Cl)c2)cc(OC)c1OC	-	-[10 µM]	-	-	?	2.8µM
Nc1c(N2CCCCC2)c(=O)[nH]c(=O)n1-c1ccccc1	-	-[0.074 µM]	-	-	-84	-
CN(C)CCCN(Cc1ccccc1)C(=S)Nc1cccc(C(F)(F)F)c1	-	.	-	-	-	0.0006µM
COc1ccc(C2C(C(C)=O)=C(Nc3ccccc3)CC(C)(O)C2C(C)=O)cc1OC (stereo not drawn)	-	-[10 µM]	-	-	-119	-
O=C(Nc1ccccc1)c1cnc2ccccc2n1	-	.	-	.	-114	-
Cc1c(N=C2C=CC(=O)c3ccccc32)c(=O)n(-c2ccccc2)n1C	.	-	10µM	.	.	?
O=c1cc(O)c2c(=O)n(C3CCCCC3)c3ccccc3c2o1	-	-	?	-	-	-
Cc1cccc(NC(=O)C2CC(O)CN2C(=O)OCc2ccccc2)c1 (stereo not drawn)	-	-	-	?	-	-
CCCCN(C(=O)CNC(=O)c1ccco1)C(C(=O)NC1CCCCC1)c1ccc(OC)cc1OC (stereo not drawn)	-	-	-	-	-	-
COc1ccc(CC(N)C(=O)N[C@H]2[C@@H](O)[C@H](n3cnc4c(N(C)C)ncnc43)O[C@@H]2CO)cc1 (stereo partly drawn)	-[0.00818 µM]	-	.	.	.	.
O=C(CN1C(=O)c2ccccc2C1=O)Nc1nc(-c2cccc([N+](=O)[O-])c2)cs1	-	-	-	-	-	-
OC(CNCCC1C=Nc2ccccc21)Cn1c2ccc(Cl)cc2c2cc(Cl)ccc21 (stereo not drawn)	-	-[10 µM]	10µM	.	?	-
CCc1cccc(C)c1NC(=O)CCS(=O)(=O)c1cc(Br)cc2c1N(C(=O)C1CC1)CC2	.	.	.	-	.	.
O=C1CN(S(=O)(=O)c2ccc(Cl)cc2)CC(=O)N1CCc1ccccc1	-	-	-	-	-	-
Cc1noc(C)c1C(=O)N1CCC[C@@]2(CCN(c3ccccn3)C2)C1	-	-	.	.	.	.
Cc1c(Cc2ccccc2)sc(/N=C/c2ccc3ccccc3c2)c1C(N)=O	-	-[10 µM]	-	-	-103.3	-
CS(=O)(=O)N1CCN(C(=O)c2ccc(-c3ccccc3)cc2)CC1	-	-	-	-	-83	-
Cc1ccc(-c2csc(NC(=O)C3CCN(S(=O)(=O)c4cccs4)CC3)n2)cc1	-	-[10 µM]	-	.	-	?
SMILES	12-hLO inh	HTT cytoprotect	NPSR antag	IMPase cell inh	PNC inhibitor	HttQ103 aggreg
CS(=O)(=O)N(CC(=O)N1CCCCCC1)Cc1ccc(Cl)cc1	-	-	-	-	-107.0	-
Cc1cc(C(=O)Nc2c(C)nn(Cc3c(Cl)cccc3Cl)c2C)no1	-	-	-	-	-	-
CC(=O)Nc1ccc(S(=O)(=O)NCc2ccc3c(c2)cc(C)n3C)cc1	-	-	-	-	-	?
CNc1nc(-c2ccccc2C)nc2ccccc12	.	-	.	.	.	.
COc1cc(O)c(C(CCN2CCN(c3ccccc3)CC2)c2ccc3c(c2)OCO3)c(OC)c1 (stereo not drawn)	.	-[10 µM]	-	.	.	-[9.22 µM]
Cc1ccc(OS(=O)(=O)c2ccccc2)c(/C=N/N=C2\NC(=O)C(C)S2)c1 (stereo not drawn)	-	-[10 µM]	-	-	-82	-
CCOc1ccc(-c2noc(CCCC(N)=O)n2)cc1OC	-	-	-	-	-	-
COC(=O)C1=C(C(=O)OC)C(c2ccc(OC)c(OC)c2)c2sc(=O)[nH]c2S1 (stereo not drawn)	.	-	-	.	.	-
Cc1ccc(S(=O)(=O)O)cc1C	-	-	.	.	.	-
